From PubChem BioAssay (EPA / NIEHS)
Where “and” joins values, the source holds several entries; their conditions need not be identical. Identical values can stand only once. Inconclusive results are not listed. More than one record can exist for a structure, and the calls need not agree. Calls of active or inactive are those of the source. How the source made its calls, unless noted: active means hit-call score of the fitted dose curve at least 0.9, where 1 is the maximum; inactive means score below 0.9.

What was measured:
[1] = molecular target: human RAR-related Orphan Receptor gamma (RORg), RORC (gene 6097) (UniProt P51449); assay: ATG_RORg_TRANS: Attagene TRANS-FACTORIAL HepG2 Assay for human RAR-related Orphan Receptor gamma (RORg) (AID 2283011; active means hit-call score of the fitted dose curve at least 0.9, where 1 is the maximum;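 on AC50: potency for induction of reporter transcripts above DMSO so activators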)
Sequence of human RAR-related Orphan Receptor gamma (RORg), RORC (gene 6097) (P51449 whole entry, looked up, the tested form may be a part): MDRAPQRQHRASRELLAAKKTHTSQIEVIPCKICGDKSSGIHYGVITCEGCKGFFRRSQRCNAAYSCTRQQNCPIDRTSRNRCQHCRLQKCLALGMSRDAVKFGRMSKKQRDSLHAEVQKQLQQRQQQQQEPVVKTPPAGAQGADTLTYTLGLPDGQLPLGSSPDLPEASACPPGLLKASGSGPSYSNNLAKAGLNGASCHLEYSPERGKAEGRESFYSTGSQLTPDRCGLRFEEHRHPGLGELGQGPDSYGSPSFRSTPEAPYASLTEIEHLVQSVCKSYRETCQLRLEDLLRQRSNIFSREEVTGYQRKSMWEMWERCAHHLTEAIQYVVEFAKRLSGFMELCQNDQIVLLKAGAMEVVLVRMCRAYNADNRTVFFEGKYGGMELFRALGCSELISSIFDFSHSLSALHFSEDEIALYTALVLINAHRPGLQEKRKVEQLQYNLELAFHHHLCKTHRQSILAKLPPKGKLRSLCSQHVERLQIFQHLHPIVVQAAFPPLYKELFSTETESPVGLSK
Method in brief: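 First, HepG2 liver cells were transfected with GAL4-UAS-driven reporter constructs and the RORg-Gal4 fusion. Next, they were treated with chemical for 24 h. Finally, reporter mRNA was quantified by RT-PCR and capillary electrophoresis, with upward activity fitted against DMSO.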

[2] = molecular target: Retinoic acid receptor RXR-alpha (Homo sapiens) (UniProt P19793); assay: ATG_RXRa_TRANS: Attagene TRANS-FACTORIAL HepG2 Assay for human Retinoid X Receptor alpha (RXRa) (AID 2283012; active means hit-call score of the fitted dose curve at least 0.9, where 1 is the maximum)
Sequence of Retinoic acid receptor RXR-alpha (Homo sapiens) (P19793 whole entry, looked up, the tested form may be a part): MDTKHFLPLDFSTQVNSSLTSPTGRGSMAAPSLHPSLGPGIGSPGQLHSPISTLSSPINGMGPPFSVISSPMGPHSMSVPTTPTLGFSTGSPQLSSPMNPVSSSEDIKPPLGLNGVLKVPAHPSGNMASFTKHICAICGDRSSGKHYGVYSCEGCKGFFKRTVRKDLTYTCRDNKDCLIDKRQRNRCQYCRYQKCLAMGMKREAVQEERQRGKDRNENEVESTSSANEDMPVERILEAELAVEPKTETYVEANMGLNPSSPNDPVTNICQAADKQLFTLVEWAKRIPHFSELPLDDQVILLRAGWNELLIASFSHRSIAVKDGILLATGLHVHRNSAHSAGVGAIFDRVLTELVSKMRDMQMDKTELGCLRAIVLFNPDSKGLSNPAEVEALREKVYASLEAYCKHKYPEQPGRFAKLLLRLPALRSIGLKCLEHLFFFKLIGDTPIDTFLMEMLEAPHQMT
Method in brief: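 HepG2 cells transiently transfected with multiplexed GAL4-UAS reporter units and chimeric NR-GAL4 fusions, dosed 24 h. Reporter mRNA measured by RT-PCR, FAM labelling, HpaI digestion and capillary electrophoresis; gain-of-signal fitted relative to DMSO baseline.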

[3] = molecular target: human Retinoid X Receptor beta (RXRb), RXRB (gene 6257) (UniProt P28702); assay: ATG_RXRb_TRANS: Attagene TRANS-FACTORIAL HepG2 Assay for human Retinoid X Receptor beta (RXRb) (AID 2283013; active means hit-call score of the fitted dose curve at least 0.9, where 1 is the maximum)
Sequence of human Retinoid X Receptor beta (RXRb), RXRB (gene 6257) (P28702 whole entry, looked up, the tested form may be a part): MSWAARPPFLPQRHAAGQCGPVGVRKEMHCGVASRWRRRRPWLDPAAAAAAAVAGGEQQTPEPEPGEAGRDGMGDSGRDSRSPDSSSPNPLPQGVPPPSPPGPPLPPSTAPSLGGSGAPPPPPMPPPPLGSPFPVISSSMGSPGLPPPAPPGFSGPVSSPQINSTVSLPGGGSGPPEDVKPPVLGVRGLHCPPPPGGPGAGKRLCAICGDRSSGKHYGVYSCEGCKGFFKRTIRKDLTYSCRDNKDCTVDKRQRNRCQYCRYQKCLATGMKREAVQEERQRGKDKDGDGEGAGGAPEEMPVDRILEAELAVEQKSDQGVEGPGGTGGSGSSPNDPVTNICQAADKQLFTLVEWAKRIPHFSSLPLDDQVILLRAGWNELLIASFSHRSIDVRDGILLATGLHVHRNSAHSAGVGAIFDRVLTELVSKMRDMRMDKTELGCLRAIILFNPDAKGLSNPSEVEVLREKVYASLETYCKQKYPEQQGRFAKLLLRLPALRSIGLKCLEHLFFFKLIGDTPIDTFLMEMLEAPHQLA
Method in brief: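 HepG2 cells transiently transfected with multiplexed reporter units driven by GAL4-UAS and exogenous chimeric NR-Gal4 proteins; treated 24 h. Reporter mRNA measured by RT-PCR, 6-FAM labelling and capillary electrophoresis; gain-of-signal fitted versus DMSO baseline.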

[4] = molecular target: human Thyroid Receptor alpha (THRa1), THRA (gene 7067) (UniProt P10827); assay: ATG_THRa1_TRANS: Attagene TRANS-FACTORIAL HepG2 Assay for human Thyroid Receptor alpha (THRa1) (AID 2283014; active means hit-call score of the fitted dose curve at least 0.9, where 1 is the maximum)
Sequence of human Thyroid Receptor alpha (THRa1), THRA (gene 7067) (P10827 whole entry, looked up, the tested form may be a part): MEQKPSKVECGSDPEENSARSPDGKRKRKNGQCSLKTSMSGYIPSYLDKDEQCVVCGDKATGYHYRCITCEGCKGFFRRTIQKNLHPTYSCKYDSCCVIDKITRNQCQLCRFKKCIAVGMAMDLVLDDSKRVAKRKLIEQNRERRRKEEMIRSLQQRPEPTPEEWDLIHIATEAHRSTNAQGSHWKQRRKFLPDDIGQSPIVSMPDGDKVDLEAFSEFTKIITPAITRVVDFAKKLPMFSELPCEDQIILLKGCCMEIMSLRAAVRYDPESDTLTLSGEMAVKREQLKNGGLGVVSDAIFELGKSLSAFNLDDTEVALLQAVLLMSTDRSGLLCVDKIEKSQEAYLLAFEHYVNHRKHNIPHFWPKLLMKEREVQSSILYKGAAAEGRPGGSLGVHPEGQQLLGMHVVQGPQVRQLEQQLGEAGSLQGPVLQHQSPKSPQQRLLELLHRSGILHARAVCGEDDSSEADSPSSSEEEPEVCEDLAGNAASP
Method in brief: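 Reporter transcript induction, read by capillary electrophoresis of 6-FAM-labelled RT-PCR products, reflects activity of a transfected THRa1-Gal4 fusion in HepG2 liver cells. Cells were dosed for 24 h; activity was fitted in the positive direction against DMSO.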

[5] = read-out: E-selectin (Homo sapiens) (UniProt P16581); assay: BSK_3C_Eselectin: BioMAP Diversity Plus: 3C Assay for Eselectin Biomarker Activity (AID 2283015); conditions: primary human endothelial cells (HUVEC); actives raise or lower the signal
Method in brief: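 ELISA read-out of E-selectin on endothelial monolayers after 24 h chemical treatment. Human umbilical vein primary cells served as the system, with DMSO defining baseline activity for bidirectional fitting.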

[6] = read-out: Interleukin-1 alpha (IL1a), IL1A (gene 3552); assay: BSK_BE3C_IL1a: BioMAP Diversity Plus: BE3C Assay for Interleukin-1 alpha (IL1a) Biomarker Activity (AID 2283016); conditions: primary human bronchial epithelial cells; actives raise or lower the signal
Method in brief: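 Human primary bronchial epithelial cells (BE3C system) were dosed with compound and IL-1a measured by ELISA 24 h later. Activity was fitted bidirectionally against DMSO baseline; cytotoxicity was tracked in parallel cultures by SRB total-protein staining.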

[7] = read-out: Monocyte Chemoattractant Protein-1 (MCP1), CCL2 (gene 6347); assay: BSK_3C_MCP1: BioMAP Diversity Plus: 3C Assay for Monocyte Chemoattractant Protein-1 (MCP1) Biomarker Activity (AID 2283017); conditions: primary human endothelial cells (HUVEC); actives raise or lower the signal
Method in brief: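 ELISA read-out of MCP-1 from human umbilical vein endothelial cell cultures harvested 24 h post-dosing. Gain or loss of signal was fitted relative to DMSO.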

[8] = read-out: Monocyte Chemoattractant Protein-1 (MCP1), CCL2 (gene 6347); assay: BSK_4H_MCP1: BioMAP Diversity Plus: 4H Assay for Monocyte Chemoattractant Protein-1 (MCP1) Biomarker Activity (AID 2283018); conditions: primary human endothelial cells (HUVEC); actives raise or lower the signal
Method in brief: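 Human umbilical vein endothelial cells (4H system) dosed with chemical; MCP-1 measured by ELISA 24 h after dosing. Bidirectional curve fitting against DMSO negative control as baseline; parallel SRB total-protein staining tracks overt cytotoxicity.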

[9] = read-out: Human Leukocyte Antigen - DR isotype (HLADR), HLA-DRA (gene 3122); assay: BSK_3C_HLADR: BioMAP Diversity Plus: 3C Assay for Human Leukocyte Antigen - DR isotype (HLADR) Biomarker Activity (AID 2283019); conditions: primary human endothelial cells (HUVEC); actives raise or lower the signal
Method in brief: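 ELISA readout of surface HLA-DR on human umbilical vein endothelium, taken 24 h after chemical treatment. Gain- and loss-of-signal were both fitted relative to DMSO.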

[10] = read-out: Interleukin-8 (IL8), CXCL8 (gene 3576); assay: BSK_3C_IL8: BioMAP Diversity Plus: 3C Assay for Interleukin-8 (IL8) Biomarker Activity (AID 2283020); conditions: primary human endothelial cells (HUVEC); actives raise or lower the signal
Method in brief: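 Primary human umbilical vein endothelial cells (3C system) were exposed to test chemical for 24 h, then IL-8 was quantified by ELISA. Responses were fitted bidirectionally against DMSO vehicle as baseline.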

Measured: AC50

Sequence of E-selectin (Homo sapiens) (P16581 whole entry, looked up): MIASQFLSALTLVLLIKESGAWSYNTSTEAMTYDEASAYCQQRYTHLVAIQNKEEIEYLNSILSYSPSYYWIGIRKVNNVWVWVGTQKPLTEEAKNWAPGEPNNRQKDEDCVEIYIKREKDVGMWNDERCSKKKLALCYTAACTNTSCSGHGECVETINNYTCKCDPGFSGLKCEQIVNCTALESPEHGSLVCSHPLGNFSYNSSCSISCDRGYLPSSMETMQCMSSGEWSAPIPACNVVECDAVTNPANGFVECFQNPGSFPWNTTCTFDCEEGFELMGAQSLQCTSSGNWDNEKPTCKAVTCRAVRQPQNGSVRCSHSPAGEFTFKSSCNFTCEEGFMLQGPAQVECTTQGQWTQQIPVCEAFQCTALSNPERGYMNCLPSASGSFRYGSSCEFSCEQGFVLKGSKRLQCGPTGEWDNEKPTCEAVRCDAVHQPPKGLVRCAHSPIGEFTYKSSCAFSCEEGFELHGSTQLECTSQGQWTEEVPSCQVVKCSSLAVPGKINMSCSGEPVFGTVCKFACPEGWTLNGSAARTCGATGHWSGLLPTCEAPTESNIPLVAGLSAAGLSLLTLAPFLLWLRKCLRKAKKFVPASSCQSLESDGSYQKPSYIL

O=C(c1ccc(O)cc1O)c1ccc(O)cc1O
inactive: all assays above

CC(C)(C)[C@@H](O)[C@@H](Cc1ccc(Cl)cc1)n1cncn1
active: [9] 7.11 µM
not listed: [2]
inactive: all other assays above

c1ccc2[nH]c(-c3cscn3)nc2c1
not listed: [4]
inactive: all other assays above

CCN(CC)C(=O)c1cccc(C)c1
inactive: all assays above

Oc1ccc(C(c2ccc(O)cc2)C(Cl)(Cl)Cl)cc1
inactive: [1] | [3] | [4]
active: [5] 27.3 µM | [6] 31.5 µM | [7] 29.1 µM | [8] 14.6 µM | [9] 33.5 µM | [10] 15.5 µM

COCCO
not listed: [4]
inactive: all other assays above

C[C@]12CC[C@@H]3c4ccc(O)cc4C[C@@H](CCCCCCCCCS(=O)CCCC(F)(F)C(F)(F)F)[C@H]3[C@@H]1CC[C@@H]2O (stereo not given in full)
inactive: all assays above

CN(C)C(=O)Nc1ccc(Cl)c(Cl)c1
inactive: all assays above

CCN(Cc1c(F)cccc1Cl)c1c([N+](=O)[O-])cc(C(F)(F)F)cc1[N+](=O)[O-]
active: [8] 11.3 µM | [9] 5.69 µM
not listed: [4]
inactive: all other assays above

N[C@@H](Cc1cc(I)c(Oc2ccc(O)c(I)c2)c(I)c1)C(=O)O
not listed: [4]
inactive: all other assays above

N#CSCSc1nc2ccccc2s1
inactive: [1] | [2] | [3] | [4]
active: [1] 11.9 µM | [3] 13.3 µM | [5] 7.25 µM and 9.01 µM | [6] 6.07 µM and 10.3 µM | [7] 5.23 µM and 12.1 µM | [8] 4.06 µM and 12.2 µM | [9] 2.3 µM and 5.63 µM | [10] 8.35 µM and 14.4 µM

CCCCOCCOCCOCc1cc2c(cc1CCC)OCO2
not listed: [4]
inactive: all other assays above

CCC(O)=C1C(=O)CC(C(=O)O)CC1=O (stereo not given)
inactive: all assays above
